# Assay outcomes (PubChem BioAssay)
# IDE exosite inh: displaces the probe from the exo-site of human IDE | P14735 | purified IDE, FL-6b probe fluorescence polarization; stronger effect = lower value | z-score at 20 µM | hit rate 6.3% among 17,000 | AID 1259349;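 active = z-score of -3 or lower, meaning strong loss of probe binding signal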;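 also: His-tagged human IDE residues 42-1019 made in E. coli with 30 nM FL-6b probe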
# Target sequence (P14735 42-1019 limits assumed): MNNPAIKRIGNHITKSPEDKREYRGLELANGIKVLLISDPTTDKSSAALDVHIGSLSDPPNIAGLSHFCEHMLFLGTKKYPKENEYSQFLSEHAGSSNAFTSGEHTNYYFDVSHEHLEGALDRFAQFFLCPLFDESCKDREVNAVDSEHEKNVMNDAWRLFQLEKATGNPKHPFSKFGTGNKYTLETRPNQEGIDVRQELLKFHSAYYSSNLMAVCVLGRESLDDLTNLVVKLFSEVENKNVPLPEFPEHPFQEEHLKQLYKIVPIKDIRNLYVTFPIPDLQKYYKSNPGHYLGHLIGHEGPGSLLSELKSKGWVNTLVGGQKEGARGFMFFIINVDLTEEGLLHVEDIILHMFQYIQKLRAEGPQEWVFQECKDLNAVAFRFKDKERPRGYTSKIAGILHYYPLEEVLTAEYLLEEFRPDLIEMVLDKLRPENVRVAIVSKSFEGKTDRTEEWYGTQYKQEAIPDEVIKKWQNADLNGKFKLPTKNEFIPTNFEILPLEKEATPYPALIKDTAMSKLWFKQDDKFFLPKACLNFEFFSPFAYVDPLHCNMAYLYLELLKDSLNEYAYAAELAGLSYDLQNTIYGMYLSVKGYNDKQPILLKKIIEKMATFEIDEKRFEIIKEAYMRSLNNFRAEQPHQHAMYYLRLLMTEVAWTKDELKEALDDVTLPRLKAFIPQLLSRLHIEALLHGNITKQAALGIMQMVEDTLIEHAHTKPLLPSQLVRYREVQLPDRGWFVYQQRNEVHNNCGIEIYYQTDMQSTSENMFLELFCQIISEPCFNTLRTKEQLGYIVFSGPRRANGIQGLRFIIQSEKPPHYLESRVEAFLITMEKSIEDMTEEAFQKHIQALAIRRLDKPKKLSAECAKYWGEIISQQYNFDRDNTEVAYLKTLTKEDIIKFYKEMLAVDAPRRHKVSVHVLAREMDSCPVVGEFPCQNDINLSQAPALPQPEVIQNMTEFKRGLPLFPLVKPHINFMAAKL
# * marks the source's active call; other numbers are inactive results. The full list was thinned out, with hits kept by preference.
SMILES,IDE exosite inh
O=C(C1CCCCC1)N1CC(=O)N2[C@H](CO)[C@H](c3ccc(C#Cc4cccc(F)c4)cc3)[C@@H]2C1,0.66
CN1CCCCN2[C@H](CO)[C@H](c3ccc(C#Cc4ccccc4F)cc3)[C@H]2C1,-4.5*
COCC(=O)N1CCCCN2[C@H](CO)[C@H](c3ccc(-c4ccc(C)cc4)cc3)[C@H]2C1,0.099
O=C(NCc1cccc(F)c1)[C@@H]1[C@@H](CO)[C@@H]2Cn3c(ccc(-c4ccncc4)c3=O)[C@H]1N2CC1CC1,0.84
CO[C@H]1CN(C)C(=O)c2cc(NC(=O)C3CC3)ccc2OC[C@H](C)N(Cc2cc(F)ccc2F)C[C@@H]1C,0.3
COCC(=O)N1CCCCN2[C@H](CO)[C@@H](c3ccc(-c4ccccc4)cc3)[C@@H]2C1,-0.53
O=C(NC[C@@H]1N[C@@H](CO)[C@H]1c1ccccc1)C1CCC1,2.5
O=C(NC1CCCC1)N1CCCCN2[C@H](C1)[C@H](c1ccc(-c3cncnc3)cc1)[C@@H]2CO,-0.86
O=C(c1cccc(F)c1)N1CCCCN2[C@H](C1)[C@H](c1ccc(-c3ccccc3)cc1)[C@@H]2CO,2
O=C(Cc1ccccn1)N1CC(=O)N2[C@H](CO)[C@@H](c3ccc(-c4ccc(F)cc4)cc3)[C@H]2C1,3.3
CCS(=O)(=O)N1CCCCN2[C@H](C1)[C@@H](c1ccc(-c3cccc(C#N)c3)cc1)[C@@H]2CO,0.48
COc1cccc(C#Cc2ccc([C@@H]3[C@@H](C#N)N(C(=O)C4CCC4)[C@@H]3CO)cc2)c1,4.2
COCC#Cc1ccc([C@H]2[C@@H](CO)N3CCCCN(C(=O)COC)C[C@@H]23)cc1,4.1
Cc1ccccc1-c1ccc([C@H]2[C@H]3CN(S(=O)(=O)c4cn(C)cn4)CCCCN3[C@H]2CO)cc1,-3.6*
CC(C)CC#Cc1ccc([C@@H]2[C@H](CO)N3C(=O)CN(C(=O)NC(C)C)C[C@@H]23)cc1,3.8
O=C(CC1CC1)N1CC(=O)N2[C@H](CO)[C@@H](c3ccc(/C=C/c4ccccc4)cc3)[C@H]2C1,-3.3*
COc1ccccc1-c1cnc2c(c1)C(=O)N([C@H](C)CO)C[C@H](C)[C@H](CN(C)C(=O)CC1CC1)O2,-1.9
COc1ccccc1-c1ccc([C@H]2[C@@H](CO)N3CCCCN(C(=O)NC4CCCC4)C[C@@H]23)cc1,-9.3*
O=C(Cc1ccccn1)N1CC(=O)N2[C@H](C1)[C@H](c1ccc(C#CC3CC3)cc1)[C@@H]2CO,0.55
Cc1ccc(-c2ccc([C@@H]3[C@H]4CN(C(=O)Nc5ccccc5)CCCCN4[C@H]3CO)cc2)cc1,0.84
O=C(Nc1cc(F)ccc1F)N1CCCCN2[C@H](CO)[C@@H](c3ccc(-c4cncnc4)cc3)[C@@H]2C1,-0.82
N#C[C@H]1[C@@H](c2ccc(C3=CCCCC3)cc2)[C@@H](CO)N1C(=O)C1CCOCC1,2.1
C/C=C/c1ccc([C@H]2[C@@H](CO)N[C@@H]2CNC(=O)C2CC2)cc1,1
OC[C@H]1[C@H](c2ccc(C#Cc3ccccc3)cc2)[C@@H]2CN(Cc3cncnc3)CCCCN12,-4.5*
COc1ccccc1C#Cc1ccc([C@H]2[C@@H](CO)N3CCCCN(C(=O)C4CCC4)C[C@@H]23)cc1,-7.6*
SMILES,IDE exosite inh
COc1cccc(S(=O)(=O)N2CCCCN3[C@H](C2)[C@@H](c2ccc(-c4ccccc4)cc2)[C@@H]3CO)c1,3
COc1ccccc1-c1ccccc1[C@@H]1[C@H](C#N)N(C(=O)CN(C)C)[C@H]1CO,-0.82
N#Cc1cccc(-c2ccc([C@@H]3[C@@H](CO)N4CCCCN(C(=O)Nc5ccccc5)C[C@@H]34)cc2)c1,-0.019
COC(=O)C[C@@H]1CC[C@@H]2[C@H](COc3ccc(NC(=O)Nc4cccc(C#N)c4)cc3C(=O)N2C)O1,-0.68
Cc1cccc(-c2ccc([C@H]3[C@@H](CO)N4C(=O)CN(C(=O)c5cnccn5)C[C@@H]34)cc2)c1,-9.3*
CS(=O)(=O)N1[C@@H](C#N)[C@@H](c2ccccc2-c2ccccc2F)[C@@H]1CO,1.2
O=C1CNC[C@H]2[C@H](c3ccc(C4=CCCC4)cc3)[C@H](CO)N12,1.8
COc1cccc(C#Cc2ccc([C@H]3[C@@H](CO)N4C(=O)CN(C(=O)c5ccccc5)C[C@@H]34)cc2)c1,0.74
COCC(=O)N1CCCCN2[C@H](C1)[C@H](c1ccc(C#Cc3ccccc3)cc1)[C@@H]2CO,-10*
CC[C@H]1C/C=C\C[C@H](CC)NC(=O)[C@@H](C)CC(=O)N1,1.1
CCCNC(=O)N1CC(=O)N2[C@H](CO)[C@@H](c3ccc(C#Cc4ccc(F)cc4)cc3)[C@H]2C1,3.1
C[C@H](NC(=O)C[C@H]1C=C[C@H](NS(=O)(=O)c2cccc(F)c2)[C@H](CO)O1)c1ccccc1,3.3
COc1ccc(-c2ccc([C@@H]3[C@H]4CN(C(=O)Cc5ccccn5)CC(=O)N4[C@H]3CO)cc2)cc1,-0.28
CN1C(=O)c2cc(NC(=O)Cc3cccs3)ccc2OC[C@@H]2O[C@@H](CC(=O)NCCCN3CCOCC3)CC[C@H]21,-1
O=C(Nc1cccc(F)c1)N1C[C@H]2[C@@H](c3ccccc31)[C@@H](CO)N2C(=O)Cc1ccccn1,0.91
CC(C)CC#Cc1ccc([C@@H]2[C@@H](CO)N3C(=O)CN(S(=O)(=O)c4ccccc4)C[C@H]23)cc1,2.7
N#C[C@H]1[C@H](c2ccc(-c3ccc(F)cc3)cc2)[C@H](CO)N1c1nc(-c2ccccc2)cs1,4.5
COc1cccc(-c2ccc([C@@H]3[C@@H](CO)N4CCCCN(CC5CC5)C[C@H]34)cc2)c1,-1.8
COc1cccc(NC(=O)Nc2ccc3c(c2)C(=O)N(C)C[C@@H](OC)[C@H](C)CN[C@@H](C)CO3)c1,0.18
CCCNC(=O)N1[C@H](C#N)[C@H](c2ccc(C#Cc3ccc(F)cc3)cc2)[C@@H]1CO,2.2
Cc1cccc(-c2ccc([C@H]3[C@H](CO)N4C(=O)CN(C(=O)c5cccnc5)C[C@@H]34)cc2)c1,-9.6*
Cc1cccc(-c2ccc([C@H]3[C@@H](CO)N4CCCCN(S(=O)(=O)c5cccc(C)c5)C[C@@H]34)cc2)c1,-1.1
O=C(C1CCC1)N1CC(=O)N2[C@H](CO)[C@@H](c3ccc(C#CCc4ccccc4)cc3)[C@H]2C1,2.2
O=C(c1ccncc1)N1CCCCN2[C@H](CO)[C@H](c3ccc(C#Cc4ccccn4)cc3)[C@@H]2C1,-0.33
Cc1cccc(-c2ccc([C@@H]3[C@H](CO)N4CCCCN(Cc5cncnc5)C[C@@H]34)cc2)c1,-7.5*
SMILES,IDE exosite inh
CCC(=O)N1[C@H](CO)[C@H](c2ccc(C#CC3CCCCC3)cc2)[C@@H]1CNC(C)C,0.14
CCCC#Cc1ccc([C@H]2[C@H](CO)N3C(=O)CN(C(=O)CN4CCOCC4)C[C@@H]23)cc1,1.2
CN(C)C(=O)c1ccc(-c2ccccc2[C@@H]2[C@@H](C#N)N(C(=O)C3CC3)[C@@H]2CO)cc1,1.2
COc1ccccc1C#Cc1ccc([C@H]2[C@H]3CN(S(C)(=O)=O)CCCCN3[C@H]2CO)cc1,-9.8*
O=C(C[C@H]1CC[C@@H]2[C@H](COC[C@@H](O)CN2Cc2ccc3c(c2)OCO3)O1)N1CCCCC1,0.095
CN1C(=O)c2cc(NS(=O)(=O)c3cccc(F)c3)ccc2OC[C@@H]2O[C@@H](CC(=O)N3CCc4ccccc4C3)CC[C@@H]21,0.031
O=C(Nc1ccccc1F)N1CCCCN2[C@H](CO)[C@@H](c3ccc(-c4cccnc4)cc3)[C@@H]2C1,-1.5
COc1cccc(-c2ccc([C@@H]3[C@@H](CO)N4C(=O)CN(C(=O)c5cccnc5)C[C@@H]34)cc2)c1,-3.7*
CS(=O)(=O)N1CC(=O)N2[C@H](CO)[C@@H](c3ccc(C#CC4CCCC4)cc3)[C@@H]2C1,3.7
